Most compounds without a hit are left out; they make up all but 11% or so of the library.
VACV Venus inh: inhibitors of vaccinia virus (Venus reporter); 0.46% of 330,000 active; Vaccinia virus Venus reporter expression, fluorescence; AID 720580; Potency, µM (highest dose often 36.5 µM), usual class: inhibitors; calls by dose curve; tested in A549 cells; further: nearly all actives have a fitted effect of over 30% in size
Pf growth 96h: P. falciparum growth inhibition at 96 hour, primary screen for plastid delayed-death inhibitors. P. falciparum luciferase reporter growth, 96 h. Potency, µM (doses to about 28.7 µM), hits mostly inhibitors. 6.9% of 320,000 active. AID 504834
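Parasite growth measured via integrated firefly luciferase reporter in P. falciparum. Infected erythrocytes at 2% hematocrit, 0.05% parasitemia final were treated 96 hours at 37 C under 5% CO2, and luminescence was read.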
Vaccinia mCherry: vaccinia inhibition (mCherry reporter); Vaccinia virus mCherry reporter infection, fluorescence; Potency, µM (top dose mostly 36.5 µM), usual class: inhibitors; 0.63% of 310,000 active; AID 720579; calls by dose curve; tested in A549 cells; further: nearly all actives have a fitted effect of over 35% in size
HCV inh: inhibitors of hepatitis C virus infection; Huh7.5.1 HCVcc-Cre infection, luciferase reporter, 44 h; Potency, µM (doses to about 41.8 µM), usual class: inhibitors; 3.4% of 340,000 active
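1,000 cells/well; 4 h culture; + compound; + HCVcc-Cre (~0.5 moi); 44 h; luciferase substrate, RT 15 min; read 15 sec.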
Pf growth 48h: P. falciparum growth inhibition at 48 hours (one generation); P. falciparum luciferase growth in erythrocytes, 48 h; Potency, µM (doses to about 28.7 µM), most hits filed as inhibitors; 5.9% of 310,000 active; AID 504832
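Parasite viability was followed by luminescence of a genomically integrated firefly luciferase. Cultures held 0.1% parasitemia at 2% hematocrit (final), incubated under 5% CO2 at 37 C.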
NS1 inh: inhibitors of influenza NS1 protein function | Potency, µM (top dose mostly 46.1 µM) | 0.4% of 270,000 active | AID 2326; calls by dose curve; further: actives are rising curves; nearly all actives have a fitted effect of over 50% in size
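S. cerevisiae expressing influenza A NS1, grown in glucose, washed, then diluted 1:100 into pH 6.0 -URA galactose medium with 23 nl compound. Growth recovery read as OD600; NS1-free strain serves as control.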
A number is an active result; - = inactive; ? = inconclusive; . = no result shown; [ ] = another dose, or the depositor's remark. Unless noted, the call rests on the fitted dose curve; in most records, active means well fitted inhibition curve with a large enough effect; inconclusive means small, poorly fitted or top-dose-only effect, or another doubt; inactive means no such curve, though single readings can be large or run the other way.

SMILES	VACV Venus inh	Pf growth 96h	Vaccinia mCherry	HCV inh	Pf growth 48h	NS1 inh
COc1ccc(OC)c(Nc2nc(NCCCN(C)C)nc(N)c2[N+](=O)[O-])c1	-	12µM	-	-	13µM	-
CCCCOc1ccc(C(=O)Nc2ccc(OCC(=O)N3CCOCC3)cc2)cc1	-	?	-	-	-	-
CCC(C)NC(=O)CSC1=Nc2ccccc2C2=NC(CC(=O)NCc3ccccc3)C(=O)N12 (stereo unspecified)	.	-	.	-	9.3µM	-
CC(NCc1ccc(-c2ccccc2)cc1)C(O)c1ccccc1 (stereo unspecified)	?	2.33µM	-	?	2.94µM	-
Cn1c(N)c(C(=O)COC(=O)/C=C/c2cccc(F)c2)c(=O)n(C)c1=O	-	-	-	-	12µM	.
Cc1ccc(S(=O)(=O)N2CCCOC2CNC(=O)C(=O)NCCc2c[nH]c3ccccc23)cc1 (stereo unspecified)	?	13µM	?	?	?	?
O=C(CCN1C(=O)CSc2ccccc21)Nc1ccc(OC(F)(F)F)cc1	.	-	.	?	-	.
CCOc1ccccc1N1CCN(C(=O)c2c(-c3ccccc3Cl)noc2C)CC1	-	-	-	?	9.3µM	-
CCCSc1ncc(Cl)c(C(=O)Nc2sc3c(c2C(=O)NCCCOC)CCCC3)n1	-	.	-	.	.	.
CCOc1ccc(CN(C)C(=O)[C@H](Cc2ccccc2)NC(=O)OCc2ccccc2)cc1OC	-	?	?	?	?	-
COc1ccc(-c2c(-c3cc(OC)cc(OC)c3)n(C)c3ccc(-c4cnc(N)nc4)cc23)cc1	?	.	-	-	.	.
CC(C)NC(=O)C1(C)CSCC(=O)N1CC(F)(F)F (stereo unspecified)	-	.	-	.	.	.
CCOC(=O)c1cccc(NC(=S)N2CCN(c3ncc4c(=O)c(C(=O)O)cn(CC)c4n3)CC2)c1	-	-	-	-	-	.
Cc1ccc(CCSc2ccc(C(C)C)cc2)cn1	-	12µM	-	-	-	-
COc1ccccc1Nc1nc(NCCC(C)C)nc(N)c1[N+](=O)[O-]	.	?	.	13µM	3.7µM	-
COc1ccc(CNC(=O)C23CN(Cc4ccccc4)CC2C(c2ccc([N+](=O)[O-])cc2)=NO3)cc1 (stereo unspecified)	-	13µM	-	-	6.6µM	-
Cc1cc(Nc2cccc(Cl)c2)nc(N2CCOCC2)n1	-	-	-	?	-	-
CC(C(=O)NCc1ccccc1)n1c(-c2ccc3c(c2)CCO3)nc2ccccc21 (stereo unspecified)	-	.	-	.	.	.
COc1ccc(-n2ncc3c(=O)n(Cc4c(F)cccc4Cl)cnc32)cc1	-	-	-	-	-	-
COc1ccc(-c2nc(-c3ccccc3)nc(N3CCN(C)CC3)c2C#N)cc1	.	13.1µM	.	?	?	-
COC(=O)C(O)(c1ccc2c(c1)CCCN2)C(F)(F)F (stereo unspecified)	-	8.3µM	-	-	.	-
CCN1CCS/C1=C/C=C/C1=[N+](CC)CCS1	?	0.657µM	-	.	0.738µM	-
Cc1ccc(-n2c(O)c(/C=C3/C(c4ccccc4)=Nc4ccccc43)c(=O)[nH]c2=O)cc1	-	7.38µM	-	?	8.28µM	-
COc1ccc(CNC(=O)C2(CC(=O)NC(C)(C)C)CCCC2)cc1	.	-	.	-	-	-
COc1ccc(/C=N/Nc2snc(SC)c2C#N)cc1OC	-	-	.	?	4.1µM	-
SMILES	VACV Venus inh	Pf growth 96h	Vaccinia mCherry	HCV inh	Pf growth 48h	NS1 inh
C(=N\c1nc2ccccc2[nH]1)/c1cccs1	-	10µM	-	.	-	-
O=C1/C(=C\c2ccco2)SC(=S)N1c1ccccc1	-	-	-	-	-	-
C/C(=N\NC(=O)c1nnn(-c2nonc2N)c1-c1ccc2c(c1)OCO2)c1cccs1	-	12µM	-	-	?	-
Clc1ccc(SCCCCN2CCNCC2)cc1	.	12µM	.	?	?	?
CCOc1ccc(Br)cc1C(=O)N/N=C/c1ccccn1	-	?	?	?	9.3µM	-
CCN(CC)C(c1ccc(C)cc1)c1nnnn1C1CCCCC1 (stereo unspecified)	.	-	.	35.5µM	?	-
Cc1cc2c(c(=O)n1Cc1ccccc1)C1O[C@](CCCCN3C(=O)c4ccccc4C3=O)(Cc3cc(C#N)ccc31)O2	.	?	.	.	?	-
COc1ccc([N+](=O)[O-])cc1N(CC(O)CN(CC(C)C)CC(C)C)S(=O)(=O)c1ccccc1 (stereo unspecified)	-	?	-	-	9.3µM	-
COCCn1c(SCC(=O)Nc2nc(C)c(Cl)cc2Cl)nc2ccccc21	-	-	-	-	-	-
O=C1NC(=S)N/C1=C/c1cccnc1	-	?	-	-	-	-
Cc1csc(NC(=O)CSc2ncn(-c3ccccc3)n2)n1	-	-	-	-	-	-
Cc1cc(C)c(NC(=O)CN(CC(=O)O)CC(=O)O)c(C)c1Br	.	3.4µM	.	.	-	.
CCOc1ccc2[nH]c(=O)c(CN(Cc3ccco3)C(CC)c3nnnn3Cc3ccccc3)cc2c1 (stereo unspecified)	?	?	?	?	5.86µM	-
COc1ccc(C(=O)NC(=S)N(Cc2ccccc2)Cc2ccccc2)cc1	.	?	.	-	-	-
Cc1csc(SCC(=O)c2cc(C)n(Cc3cccs3)c2C)n1	?	.	-	10µM	-	-
COCC(=O)N1CCC(Oc2ccc(C(=O)NCCCn3cccn3)cc2)CC1	-	-	-	-	-	-
CN(C)c1ccc(C=C2C(=O)NC(=S)NC2=O)cc1[N+](=O)[O-]	-	-	-	-	-	-
CC(=O)N1CCN(CC(=O)Nc2cc(F)ccc2C)CC1	-	?	-	-	-	-
NC(=S)NN=C1CCC2(CCCCC2)CC1	?	.	?	-	.	.
O=C(Nc1ccnn1C1CCN(Cc2ccc(O)c(Cl)c2)CC1)C1CCCC1	-	?	-	-	2.08µM	-
O=C(COc1ccc2c3c(c(=O)oc2c1)CCC3)NCCCN1CCOCC1	.	-	.	-	-	-
Cc1cc(Oc2ccc(-c3ccccc3)cc2)nc(N2CCOCC2)n1	-	?	.	-	?	-
O=C(NCc1ccco1)C12CN(Cc3ccccc3)CC1C(c1ccc([N+](=O)[O-])cc1)=NO2 (stereo unspecified)	-	-	?	-	12µM	-
CCn1c2ccccc2c2nc3cc(OC)c(OC)cc3nc21	-	3.29µM	-	?	-	-
CCCCn1nnc(NC(=S)NC(=O)c2ccc(-c3cccc(Cl)c3Cl)o2)n1	0.11µM	-	?	-	-	-
CCCCCCn1c(=O)c(C(=O)Nc2cnccn2)c(O)c2ccccc21	-	?	-	?	2.62µM	-
CCO[C@@H]1OC(C(=O)N2CCN(Cc3ccc4c(c3)OCO4)CC2)=C[C@H](C2CC2)[C@H]1CCCO	-	3.3µM	?	-	?	-
CCOC(=O)Cn1nnnc1C(CC)N(Cc1cccs1)Cc1cc2cc(C)ccc2[nH]c1=O (stereo unspecified)	-	-	.	-	.	-
